Screens deposited in PubChem BioAssay by National Center for Advancing Translational Sciences (NCATS).
The list is not random: actives were taken first. Their share in the collection is about 17%.
DT40 TDP1 no CPT: qHTS for Inhibitors of human tyrosyl-DNA phosphodiesterase 1 (TDP1): qHTS in cells in absence of CPT; AID 686978, 2013; 420,000 tested, 15% active; DT40 Tdp1-/- hTDP1 cells, no CPT, ATP luminescence, 48 h; Potency, µM (doses to about 46.2 µM), actives largely listed as inhibitors; further: nearly all actives have a fitted effect of over 55% in size
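Chicken DT40 Tdp1-/- cells stably complemented with human TDP1 were seeded at 400 cells/well with DMSO in place of 20 nM camptothecin. After compound pinning, cells grew at least 48 hr at 37 °C; viability read by CellTiter-Glo luminescence.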
TDP1 block: blocks human tyrosyl-DNA phosphodiesterase 1 | AID 485290 | 350,000 tested, 0.28% active | recombinant TDP1, AlphaScreen DNA substrate cleavage | Potency, µM (doses to about 130 µM), most hits filed as inhibitors | Q9NUW8; further: nearly all actives have a fitted effect of over 40% in size
Target sequence (Q9NUW8 whole entry, looked up): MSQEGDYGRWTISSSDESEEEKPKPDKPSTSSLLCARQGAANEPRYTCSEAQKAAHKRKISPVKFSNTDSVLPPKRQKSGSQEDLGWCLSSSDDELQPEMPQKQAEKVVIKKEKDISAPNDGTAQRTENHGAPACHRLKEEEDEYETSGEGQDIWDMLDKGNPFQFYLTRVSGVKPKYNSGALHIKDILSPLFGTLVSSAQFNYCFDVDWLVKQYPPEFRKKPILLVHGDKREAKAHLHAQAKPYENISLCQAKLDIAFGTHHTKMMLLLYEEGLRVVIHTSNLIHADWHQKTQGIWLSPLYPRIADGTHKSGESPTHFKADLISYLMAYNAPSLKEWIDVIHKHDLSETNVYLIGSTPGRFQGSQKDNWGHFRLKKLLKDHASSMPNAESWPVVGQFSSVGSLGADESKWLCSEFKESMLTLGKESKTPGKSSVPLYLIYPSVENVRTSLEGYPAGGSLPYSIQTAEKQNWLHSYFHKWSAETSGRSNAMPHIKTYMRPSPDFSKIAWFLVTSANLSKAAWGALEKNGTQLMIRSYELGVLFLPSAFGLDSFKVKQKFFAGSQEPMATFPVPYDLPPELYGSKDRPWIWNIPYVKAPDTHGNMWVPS
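AlphaScreen read-out: signal falls as enzyme removes the 3' tyrosine-FITC from a 5'-biotinylated DNA oligo (15 nM, 5 min, RT). Enzyme was E. coli-made recombinant Tdp1 at 1 nM, exposed to compound for 15 min beforehand; beads 10 ug/ml, 10 min.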
TDP1 cell CPT: DT40-hTDP1 cell growth loss with CPT. AID 686979. 420,000 tested, 12% active. Potency, µM (highest dose often 46.2 µM), hits mostly inhibitors. chicken DT40 Tdp1-/-;hTDP1 cells + 20 nM CPT, ATP luminescence, 48 h; further: nearly all actives have a fitted effect of over 55% in size
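Chicken DT40 Tdp1-/- cells complemented with human TDP1, 400 cells/well, exposed to compounds plus 20 nM camptothecin for at least 48 h at 37 C; viability read as ATP content by CellTiter-Glo luminescence.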
ClpP mod: qHTS Assay for Activators of ClpP. ATP-dependent Clp protease proteolytic subunit (Bacillus subtilis (strain 168)), P80244. purified B. subtilis ClpP, FRET peptide cleavage, 20 min. Potency, µM (doses to about 57.5 µM). 340,000 tested, 1.9% active. AID 651965, 2013; active means well fitted falling curve with a large enough effect; inconclusive means small, poorly fitted or top-dose-only effect; inactive means no such curve, though single readings can be large or run the other way; further: the source files actives as falling curves though it sought activators and does not explain the sign; nearly all actives have a fitted effect of over 65% in size
Target sequence (P80244 whole entry, looked up): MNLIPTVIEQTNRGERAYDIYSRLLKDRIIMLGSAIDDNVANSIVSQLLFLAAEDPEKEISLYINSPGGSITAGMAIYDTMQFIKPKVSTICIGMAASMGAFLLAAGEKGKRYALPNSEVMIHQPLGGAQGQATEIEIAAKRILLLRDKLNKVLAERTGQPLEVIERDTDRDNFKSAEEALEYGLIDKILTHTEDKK
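FRET quenching reversal measured ClpP activation: 10 microg/mL B. subtilis ClpP at pH 8 with the FRET-FV decapeptide, read at 430 nm after 320 nm excitation. The 20-min minus 0-min signal was scaled between DMSO/no-enzyme wells and ADEP (5.8 microM final).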
Large screens that a line does not name were inactive. Unless noted, the call rests on the fitted dose curve; in most records, active means well fitted curve in the direction sought with a large enough effect; inconclusive means small, poorly fitted or top-dose-only effect, or another doubt; inactive means no such curve, though single readings can be large; an effect the other way counts as inactive or inconclusive.

CCCN(CCC)Cc1c(C(=O)N/N=C/C(C)=C\c2ccccc2)nnn1-c1nonc1N	DT40 TDP1 no CPT 26µM, TDP1 cell CPT 16µM (no result: ClpP mod)
Cc1ncc(CO)c2c1Oc1nc(-c3ccccc3)nc(SCC(=O)Nc3cccc(C(F)(F)F)c3)c1C2	DT40 TDP1 no CPT 4.6µM, TDP1 cell CPT 6.5µM
O=C(COc1ccccc1)NC(NC(=S)Nc1ccccc1C(=O)O)C(Cl)(Cl)Cl (stereo not given)	ClpP mod 35µM
O=C(NCCN1CCCC(O)C1)c1cc(COc2cccc(C(F)(F)F)c2)on1 (stereo not given)	DT40 TDP1 no CPT inconclusive (no result: TDP1 block)
CCCN1CCC(=NNc2ccc(S(=O)(=O)N(CC)CC)cc2[N+](=O)[O-])CC1	DT40 TDP1 no CPT 2.6µM, TDP1 cell CPT 2.1µM (no result: ClpP mod)
COc1ccc(S(=O)(=O)N(C)C)cc1NC(=O)Cc1ccc(S(=O)(=O)N2CCOCC2)s1	DT40 TDP1 no CPT inconclusive, TDP1 cell CPT 13µM
CC(C)c1ccc(NC(=O)C[n+]2ccn(C3=C([O-])c4ccccc4C3=O)c2)cc1	TDP1 block 50µM (no result: ClpP mod)
Cc1noc(C)c1C(=O)N1CCCC(C)(C(=O)NS(=O)(=O)C2CC2)C1 (stereo not given)	DT40 TDP1 no CPT inconclusive (no result: TDP1 block)
Cc1ccc(/C(O)=C2\C(=O)C(=O)N(C)C2c2ccc(F)cc2)cc1 (stereo not given)	none (no result: TDP1 block)
COc1ccc(C2CC(=O)c3cc(-c4nc(-c5cccc([N+](=O)[O-])c5)cs4)c(=O)n(-c4ccc(OC)cc4)c3C2)cc1 (stereo not given)	none
Cc1nn(CC(C)C)c2sc(C(=O)NC3CC(C)(C)NC(C)(C)C3)cc12	DT40 TDP1 no CPT inconclusive, TDP1 cell CPT inconclusive, ClpP mod inconclusive
CCN(CC)S(=O)(=O)c1ccc(C)c(NS(=O)(=O)c2cc(/C=C/C(=O)O)cc(OC)c2OC)c1	none (no result: ClpP mod)
O=C(Nc1ccc(Oc2ccccc2)cc1)c1csc([C@@H]2O[C@H](CO)[C@@H](O)[C@H]2O)n1	DT40 TDP1 no CPT 21µM, TDP1 cell CPT 16µM (no result: TDP1 block)
Cc1ccc(C(=O)Nc2cccc(C(F)(F)F)c2)cc1NC(=O)c1csc(-c2ccncc2)n1	DT40 TDP1 no CPT 4.11µM, TDP1 cell CPT 6.51µM
Cc1ccc2nc(NC(=O)CSc3nccn3Cc3ccc(Cl)cc3)sc2c1	none
CCc1noc(C)c1C(=O)Oc1ccc(N(C)S(=O)(=O)c2ccc(C)cc2)cc1	DT40 TDP1 no CPT 2.6µM, TDP1 cell CPT 18µM
O=C1c2ccc([N+](=O)[O-])cc2NC(c2ccco2)N1/N=C/c1ccco1 (stereo not given)	DT40 TDP1 no CPT 18µM (no result: ClpP mod)
CCN(CC)c1cc(C)c2cc(NC(=O)/C=C/c3ccc(C)cc3)ccc2n1	DT40 TDP1 no CPT 5.2µM, TDP1 cell CPT 5.8µM
Cc1cc(-n2c(SCC(=O)NCc3ccccc3)nc3ccsc3c2=O)ccc1Cl	DT40 TDP1 no CPT inconclusive, TDP1 cell CPT 16.4µM
Cc1oc2c(cc(NS(=O)(=O)c3ccc(C(C)C)cc3)c3ccccc32)c1C(=O)OCc1ccccc1	DT40 TDP1 no CPT inconclusive, TDP1 cell CPT 21µM (no result: TDP1 block)
COc1ccc(S(=O)(=O)N(CCc2ccccc2)CC(=O)Nc2cccc(OC)c2)cc1	DT40 TDP1 no CPT 18µM, TDP1 cell CPT inconclusive
CCOC(=O)c1cc(C#N)c(Oc2ccccc2)nc1-c1ccccc1	DT40 TDP1 no CPT inconclusive, TDP1 cell CPT inconclusive (no result: TDP1 block)
COc1ccccc1NC(=O)C(=O)N/N=C/c1ccc([N+](=O)[O-])s1	DT40 TDP1 no CPT inconclusive, TDP1 cell CPT 12µM
COc1cc(OC)c(OC)cc1/C=C/c1nccc2ccccc12	DT40 TDP1 no CPT inconclusive, TDP1 cell CPT inconclusive (no result: TDP1 block)
O=C(Nc1ccc(Oc2ccc(NC(=O)Nc3ccc([N+](=O)[O-])cc3)cc2)cc1)Nc1ccc([N+](=O)[O-])cc1	DT40 TDP1 no CPT 2.06µM, TDP1 cell CPT 2.31µM (no result: ClpP mod)
C=CCn1c(-c2ccccc2)nc(=S)c2c1CCCC2	DT40 TDP1 no CPT 23µM, TDP1 cell CPT inconclusive (no result: TDP1 block, ClpP mod)
Cc1cc(Cl)ccc1OCC(=O)NCC(c1cccs1)N1CCOCC1 (stereo not given)	DT40 TDP1 no CPT 16µM, TDP1 cell CPT inconclusive (no result: TDP1 block)
CO/N=C(/CN1CCCCC1)c1ccc(Cl)cc1	none (no result: TDP1 block, ClpP mod)
Clc1ccc2nc(-c3ccccc3)c(Cc3ccsc3)n2c1	DT40 TDP1 no CPT inconclusive (no result: TDP1 block)
COc1cc2c(cc1NC(=O)C(c1ccccc1)c1ccccc1)CCCC2	DT40 TDP1 no CPT 11.6µM, TDP1 cell CPT inconclusive
O=C(Cc1ccc(NC(=O)N2CCCCc3ccccc32)cc1)Nc1ccccc1Br	DT40 TDP1 no CPT 21µM, TDP1 cell CPT inconclusive
Cc1c(C(=O)Nc2cccc(C(F)(F)F)c2)oc2ccc3c(c12)C(=O)CC(C)(C)O3	DT40 TDP1 no CPT inconclusive, TDP1 cell CPT inconclusive
O=C(NNC(=S)Nc1ccc(F)cc1)C1CC1c1ccc(Cl)cc1 (stereo not given)	DT40 TDP1 no CPT inconclusive, TDP1 cell CPT inconclusive
Cc1noc(C)c1S(=O)(=O)NCc1ccc(CN(C)C)cc1	none
CCC(C)c1ccc(N(C(=O)c2ccco2)C(C(=O)NC2CCCC2)c2cccnc2)cc1 (stereo not given)	DT40 TDP1 no CPT 16µM, TDP1 cell CPT 18µM (no result: ClpP mod)
Cc1ccc(S(=O)(=O)N(CC(=O)Nc2cccnc2)c2cc(Cl)ccc2C)cc1	DT40 TDP1 no CPT 18µM, TDP1 cell CPT 16µM
CCCC(=O)N(Cc1cc(=O)[nH]c2ccccc12)c1ccc(C)cc1C	DT40 TDP1 no CPT inconclusive (no result: TDP1 block)
O=C(NCCc1ccccc1)c1c[nH]c2ccc(S(=O)(=O)Nc3ccccc3F)cc2c1=O	DT40 TDP1 no CPT inconclusive (no result: TDP1 block)
CC(NC(=O)CN(Cc1ccccc1)S(=O)(=O)c1ccccc1)c1cccnc1 (stereo not given)	none
CC1CCc2c(sc3nc(SCC(=O)NCc4ccco4)nc(N)c23)C1 (stereo not given)	DT40 TDP1 no CPT 13µM, TDP1 cell CPT 18µM
COc1ccc(C2C(=O)N(C3CCCCCC3)CC(=O)N2CCc2ccc(OC)c(OC)c2)cc1 (stereo not given)	DT40 TDP1 no CPT inconclusive, TDP1 cell CPT inconclusive
COc1ccc(C(=O)Nc2ccc(N3CCCC3)cc2)cc1	DT40 TDP1 no CPT inconclusive
O=C(NC1CCCCC1)C(c1cccnc1)N(C(=O)CCl)c1ccc(F)cc1 (stereo not given)	DT40 TDP1 no CPT 0.58µM, TDP1 cell CPT 0.52µM
CCOc1ccc(/C=N/NC(=O)c2nnn(-c3nonc3N)c2-c2ccc(OCC)cc2)cc1	none
COc1cc2oc(-c3ccc(O)cc3)cc(=O)c2c(OC)c1O	DT40 TDP1 no CPT inconclusive, TDP1 cell CPT inconclusive
COC(=O)C1N[C@@H]([C@@H](NC(=O)COc2ccccc2)C(=O)Nc2ccc(OC)cc2)SC1(C)C (stereo not given in full)	DT40 TDP1 no CPT inconclusive, TDP1 cell CPT inconclusive (no result: TDP1 block)
c1ccc2[nH]c(-c3ccncc3)nc2c1	none (no result: ClpP mod)
COc1ccccc1OCCSc1nc2ccccc2c(=O)[nH]1	DT40 TDP1 no CPT inconclusive, TDP1 cell CPT inconclusive
O=C(c1ccco1)N1N=C(c2cccs2)CC1c1ccco1 (stereo not given)	none
O=C(NCc1ccccc1)c1cnc(N2CCCCC2)c2ccccc12	DT40 TDP1 no CPT inconclusive, TDP1 cell CPT 23µM
CN(C[C@H](Cc1ccccc1)N(C[C@H](Cc1ccccc1)N(CCc1cc(C(F)(F)F)cc(C(F)(F)F)c1)N=O)N=O)N=O	DT40 TDP1 no CPT 21µM, TDP1 cell CPT inconclusive
Cc1ccc(C2C=C(c3ccccc3OC(F)F)Nc3ncnn32)cc1 (stereo not given)	TDP1 cell CPT inconclusive, ClpP mod 22µM
